# Test results taken from PubChem BioAssay (EPA / NIEHS).
# Calls of active or inactive are those of the source. How the source made its calls: active means hit-call score of the fitted dose curve at least 0.9, where 1 is the maximum; inactive means score below 0.9.
# Read-out: Tissue Factor, F3 (gene 2152)
# Assay: BSK_LPS_TissueFactor: BioMAP Diversity Plus: LPS Assay for Tissue Factor Biomarker Activity (AID 2283084)
# Conditions: primary human HUVEC with PBMC; actives raise or lower the signal
# Procedure: BSK_LPS is a cell-based, multiplexed-readout assay that uses umbilical vein endothelium and peripheral blood mononuclear cells, a human vascular primary cell co-culture, with measurements taken at 24 hours after chemical dosing in a 96-well plate.BSK_LPS_TissueFactor is an assay component measured in the BSK_LPS assay. It measures CD142 Tissue Factor antibody related to regulation of gene expression using ELISA technology.Data from the assay component BSK_LPS_TissueFactor was analyzed into 1 assay endpoint. This assay endpoint, BSK_LPS_TissueFactor, was analyzed with bidirectional fitting relative to DMSO as the negative control and baseline of activity. Using a type of binding reporter, gain or loss-of-signal activity can be used to understand changes in the signaling as they relate to the gene F3. Furthermore, this assay endpoint can be referred to as a primary readout, because this assay has produced multiple assay endpoints where this one serves a signaling function. To generalize the intended target to other relatable targets, this assay endpoint is annotated to the cytokine intended target family, where the subfamily is coagulation factor.
# The levels of cell surface (or secreted, indicated by the prefix "s") biomarker endpoints were measured by ELISA. Overt cytotoxicity to cells in confluent adherent cultures (all systems other than the BT system) was assessed by measuring total protein levels using sulforhodamine B (SRB) staining in parallel cultures at the time of biomarker measurements, indicated as SRB endpoints. For proliferation assays for adherent cell types, individual cell types are cultured at sub-confluence and relative cell numbers quantified by SRB staining at time points optimized for each system (48 h: 3C and CASM3C systems; 72 h: BT and HDF3CGF systems; 96 h: SAg system). SRB was performed by staining cells with 0.1% SRB after fixation with 10% TCA and reading wells at 560 nm.Viability and proliferation of PBMC (T cells) was quantified by Alamar Blue reduction for the SAg and BT systems. For PBMC viability (referred to as PBMC Cytotoxicity within the assay endpoint names), cells were plated (75,000/well in a 96-well plate) and then chemical samples added for 1 h before addition of activators, SEB and TSST-1 (20 ng/mL final concentration each). Cells were incubated for 90 h. Then, Alamar Blue (20 uL/well) (Invitrogen, Cat DAL1100) was added for 6 h, and the plates were read with a fluorescence microplate reader at 546/580 nm (excitation/emission). For PBMC proliferation, cells were plated and activated as above but incubated for only 16 h prior to addition of Alamar Blue. Plates were read after 6 h.
SMILES,outcome,AC50
COC(=O)c1c(C(F)F)nc(C(F)(F)F)c(C2=NCCS2)c1CC(C)C,inactive,–
CN/C(=N\[N+](=O)[O-])NCc1cnc(Cl)s1,inactive,–
Nc1cnn(-c2ccccc2)c(=O)c1Cl,inactive,–
CCCCC(C#N)(Cn1cncn1)c1ccc(Cl)cc1 (stereo not given),inactive,–
O=C(O)c1c(Cl)ccc2cc(Cl)cnc12,inactive,–
CCC(C)n1c(=O)[nH]c(C)c(Br)c1=O (stereo not given),inactive,–
COc1cc(OC)nc(NC(=O)NS(=O)(=O)c2ncccc2OCC(F)(F)F)n1,inactive,–
CC1(C)CCC(=Cc2ccc(Cl)cc2)C1(O)Cn1cncn1 (stereo not given),inactive,–
COc1cc(Cl)c(OC)cc1Cl,inactive,–
Nc1c(Cl)c(F)nc(OCC(=O)O)c1Cl,–,5.36 µM (active)
CCOP(=S)(OCC)Oc1nc(Cl)n(C(C)C)n1,inactive,–
COC(=O)NS(=O)(=O)c1ccc(N)cc1,inactive,–
CC(C)(C)C(=O)C(Oc1ccc(Cl)cc1)n1cncn1 (stereo not given),inactive,–
Nc1c(Cl)c(Cl)nc(C(=O)O)c1Cl,inactive,–
CC1(C)C(C=C(Cl)Cl)C1C(=O)OC(C#N)c1cccc(Oc2ccccc2)c1 (stereo not given),inactive,–
Cc1nc(N(C)C)nc(OC(=O)N(C)C)c1C,inactive,–
N#Cc1c(Cl)cccc1Cl,inactive,–
OC(c1ccc(Cl)cc1)(c1ccc(Cl)cc1)C(Cl)(Cl)Cl,–,20 µM (active)
Cc1c(COC(=O)[C@@H]2[C@H](/C=C(\Cl)C(F)(F)F)C2(C)C)cccc1-c1ccccc1,inactive,–
Cn1c(-c2ccccc2)cc(-c2ccccc2)[n+]1C,inactive,–

SMILES,outcome,AC50
CO/N=C(/C1=NOCCO1)c1ccccc1Oc1ncnc(Oc2ccccc2Cl)c1F,inactive,–
COC(=O)N(C(=O)N1CO[C@@]2(C(=O)OC)Cc3cc(Cl)ccc3C2=N1)c1ccc(OC(F)(F)F)cc1,inactive,–
COP(=O)(OC)O/C(C)=C/C(=O)N(C)C,inactive,–
Cc1cnc(C2=NC(C)(C(C)C)C(=O)N2)c(C(=O)O)c1 (stereo not given),inactive,–
COCC(=O)N(c1c(C)cccc1C)C(C)C(=O)OC (stereo not given),inactive,–
C=CCOC(=O)C(C)(C)OC(=O)c1cc(-n2c(=O)cc(C(F)(F)F)n(C)c2=O)ccc1Cl,inactive,–
Clc1cccc(C(Cl)(Cl)Cl)n1,inactive,–
CS(=O)(=O)c1cc(C(F)(F)F)ccc1C(=O)c1cnoc1C1CC1,inactive,–
O=c1n(Cl)c(=O)n(Cl)c(=O)n1Cl,–,0.966 µM (active)
COP(=S)(OC)SCn1nnc2ccccc2c1=O,–,16.9 µM (active)
CCCC(=NOCC)C1=C(O)CC(CC(C)SCC)CC1=O (stereo not given),inactive,–
COCC(C)N(C(=O)CCl)c1c(C)csc1C (stereo not given),inactive,–
Cc1ccc(N=CN(C)C=Nc2ccc(C)cc2C)c(C)c1,–,32.6 µM (active)
CCN(CC)C(=O)C(C)Oc1cccc2ccccc12 (stereo not given),inactive,–
CC(C)NC(=O)N1CC(=O)N(c2cc(Cl)cc(Cl)c2)C1=O,inactive,–
CC1(C)CON(Cc2ccccc2Cl)C1=O,inactive,–
CCCCOCN(C(=O)CCl)c1c(CC)cccc1CC,–,30.2 µM (active)
CCOc1nc(F)cc2nc(S(=O)(=O)Nc3c(Cl)cccc3Cl)nn12,inactive,–
CC(C)Oc1cccc(NC(=O)c2ccccc2C(F)(F)F)c1,inactive,–
CC(C)N1C(=O)c2ccccc2NS1(=O)=O,inactive,–
